Where “and” joins values, the source holds several entries; their conditions need not be identical. Identical values can stand only once. ± gives the uncertainty stated by the source. Whole data set: some 9,900 compounds, median “viability index relative to DMSO control” near 1, cut for the lowest 2% near 0.85. This excerpt belongs to a sample that is enriched for the lowest values.
System: Plasmodium falciparum NF54 stage V gametocytes
Test: viability index relative to DMSO control (fraction); higher = less gametocyte killing
Settings: 2.5 µM, incubation time: 72 h
Protocol: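 Broad DOS informer set and blood-stage-active DOS compounds screened in duplicate at 2.5 µM against P. falciparum NF54 stage V gametocytes with the serum-free one-step SaLSSA (1536-well): 72 h at 37 °C under low oxygen, then saponin lysis and MitoTracker Red CMXRos staining, with high-content imaging. Viability index = viable-object count divided by the plate mean of DMSO wells (0 = killed, about 1 = inactive).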

[1] = library set: Broad Institute DOS
[2] = library set: Broad Institute Blood Stage

| SMILES | viability index [1] | viability index [2] |
| --- | --- | --- |
| COc1ccc2c3c([C@H](CO)NC[C@]33CN(Cc4ccc(F)cc4)C3)n(C)c2c1 | 0.841 ± 0.014 |  |
| COc1ccccc1NC(=O)N1C[C@H](O)COC[C@H]2O[C@H](CC(=O)NCCc3ccncc3)CC[C@@H]21 | 1.08 ± 0.062 |  |
| CCC(=O)N1C[C@]2(CCN(CC2)C(=O)Nc2ccccc2F)c2c([nH]c3cc(OC)ccc23)[C@@H]1CO | 0.642 ± 0.081 |  |
| OC[C@H]1[C@@H](c2ccc(C3=CCCC3)cc2)[C@@H]2CN(Cc3ccncc3)CCCCN12 | 0.845 ± 0.14 |  |
| CN1C[C@@H](O)COC[C@H]2O[C@H](CC(=O)NC3CCCC3)CC[C@@H]21 | 1.05 ± 0.064 |  |
| C[C@@H]1CN([C@@H](C)CO)C(=O)c2ccccc2-c2ccccc2CO[C@H]1CN(C)Cc1cccc(C(=O)O)c1 | 0.987 ± 0.016 |  |
| Cc1noc(C)c1S(=O)(=O)Nc1ccc2c(c1)C(=O)N([C@@H](C)CO)C[C@@H](C)[C@@H](CN(C)C(=O)Nc1cccc3ccccc13)OCCCC[C@@H](C)O2 | 0.893 ± 0.066 |  |
| COc1ccc(C#Cc2cccc(-c3nc(C(=O)NCc4ccc5c(c4)OCO5)cc4c3[C@@H](CCO)N(S(=O)C(C)(C)C)C4)c2)cc1OC (stereo partly drawn) | 0.9061 ± 0.0023 |  |
| COc1ccc(S(=O)(=O)N(C)C[C@H]2OCCCC[C@H](C)Oc3ccc(NC(=O)Cc4ccccc4)cc3C(=O)N([C@H](C)CO)C[C@@H]2C)cc1 | 0.994 ± 0.022 |  |
| Cc1noc(C)c1NC(=O)N(C)C[C@@H]1OCc2cnnn2CCCC(=O)N([C@H](C)CO)C[C@@H]1C | 1.09 ± 0.08 |  |
| Cc1ccc(S(=O)(=O)N2CC[C@H]3[C@H](CO)Nc4ccc(-c5cccc(C(=O)N(C)C)c5)cc4[C@H]32)cc1 | 0.7 ± 0.018 |  |
| COc1ccc2c(c1)n(C)c1[C@H](CO)N(C[C@]3(CCN(C)CC3)c21)C(=O)c1ccc(F)cc1 | 1.05 ± 0.018 |  |
| COc1ccc(-c2ccccc2[C@@H]2[C@@H](CO)N(C(=O)C3CCC3)[C@H]2C#N)cc1 | 1.17 ± 0.15 |  |
| C[C@H](CO)N1C[C@H](C)[C@H](CN(C)Cc2ccccc2C(F)(F)F)OCc2ccccc2-c2ccccc2C1=O | 1 ± 0.015 |  |
| COc1ccc(NC(=O)N(C)C[C@@H]2Oc3c(NC(=O)CCCCCC(=O)Nc4ccccc4N)cccc3C(=O)N([C@H](C)CO)C[C@H]2C)cc1 | 0.893 ± 0.012 |  |
| CC(C)(C)[S@](=O)N1Cc2cc(C(=O)NCCc3ccncc3)nc(-c3cccc(-c4cccc(C#N)c4)c3)c2[C@@H]1CCO | 1.08 ± 0.081 |  |
| COC(=O)C[C@H]1C[C@H]2c3cc(N)ccc3O[C@H]2[C@H](CO)O1 | 1.05 ± 0.0071 |  |
| C[C@H](CO)N1C[C@H](C)[C@@H](CN(C)S(=O)(=O)c2cn(C)cn2)Oc2cc(C#Cc3cccc(F)c3)ccc2S1(=O)=O | 1.05 ± 0.09 |  |
| Cc1noc(C)c1S(=O)(=O)Nc1ccc2c(c1)C(=O)N([C@@H](C)CO)C[C@@H](C)[C@@H](CN(C)C(=O)Nc1cccc3ccccc13)OCCCC[C@H](C)O2 | 0.828 ± 0.11 |  |
| Cc1ccccc1-c1ccc2c(c1)O[C@H](CN(C)C(=O)Nc1ccc(C(F)(F)F)cc1)[C@H](C)CN([C@H](C)CO)S2(=O)=O | 0.988 ± 0.082 |  |
| CCCC#Cc1cnc2c(c1)C(=O)N([C@H](C)CO)C[C@H](C)[C@H](CN(C)C(=O)Nc1cc(F)ccc1F)O2 | 1.02 ± 0.081 |  |
| CC(C)C#Cc1ccc([C@@H]2[C@@H](CO)N(C(=O)c3cccc(F)c3)[C@H]2C#N)cc1 | 1.17 ± 0.073 |  |
| CN(C)C(=O)c1cccc(-c2ccc3c(c2)[C@H]2[C@H](CCN2C(=O)c2cnccn2)[C@@H](CO)N3)c1 | 1.16 ± 0.02 |  |
| O=C(C1CCC1)N1C[C@@H]2N[C@H](C1)[C@H]2c1ccc(/C=C/c2ccccc2)cc1 | 1.02 ± 0.042 |  |

| SMILES | viability index [1] | viability index [2] |
| --- | --- | --- |
| NCC[C@@H]1CC[C@@H](NS(=O)(=O)c2ccc(Cl)cc2)[C@@H](CO)O1 | 1.02 and 1.13 |  |
| N#Cc1ccc(-c2ccc3c(c2)[C@H]2[C@H](CCN2C(=O)C2CCCCC2)[C@H](CO)N3)cc1 | 1.11 ± 0.057 |  |
| NCC[C@H]1CC[C@H](NS(=O)(=O)c2ccc(Cl)cc2)[C@H](CO)O1 | 0.803 and 1.11 |  |
| COc1ccccc1CN1CC[C@@H]2[C@H]1c1cc(C3=CCCCC3)ccc1N[C@@H]2CO | 0.8126 ± 0.0046 |  |
| COCC(=O)N1C[C@@]2(C1)CN(Cc1ccc3OCOc3c1)[C@H](CO)c1c2c2ccc(OC)cc2n1C | 0.938 ± 0.068 |  |
| CN(C)C(=O)c1cccc(-c2ccc3c(c2)[C@@H]2[C@@H](CCN2C(=O)Cc2ccccc2)[C@H](CO)N3)c1 | 0.991 ± 0.022 |  |
| C[C@H](CO)N1C[C@H](C)[C@@H](CN(C)Cc2cccc3c2OCCCO3)OCc2ccccc2-c2ccccc2C1=O | 1.06 ± 0.093 |  |
| OC[C@@H]1[C@H](c2ccc(-c3ccc(F)cc3)cc2)[C@@H](CNC2CCCC2)N1CCC(F)(F)F | 0.557 ± 0.096 |  |
| CC(C)CC#Cc1ccc([C@@H]2[C@H]3CN(C(=O)Nc4ccccc4)CCCCN3[C@H]2CO)cc1 | 0.542 ± 0.086 |  |
| COc1ccc(S(=O)(=O)Nc2ccc3c(c2)C(=O)N([C@@H](C)CO)C[C@H](C)[C@H](CN(C)Cc2ccc(C(F)(F)F)cc2)OCCCC[C@@H](C)O3)cc1 | 1.05 ± 0.2 |  |
| N#C[C@H]1[C@@H](c2ccc(-c3cccnc3)cc2)[C@@H](CO)N1C(=O)C1CCOCC1 | 1.07 ± 0.031 |  |
| C[C@@H]1CCCn2cc(nn2)COCCNC1=O | 0.994 ± 0.094 |  |
| CCC(=O)N1C[C@]2(CCN(CC2)C(=O)Nc2ccccc2F)c2c([nH]c3cc(OC)ccc23)[C@H]1CO | 0.9987 ± 0.0051 |  |
| COCc1cn([C@@H]2C[C@@H]3O[C@H](CO)CC[C@@H]3O[C@@H]2CCc2ccc(-c3ccc(OC)cc3)cc2)nn1 |  | 0.791 ± 0.041 |
| COc1ccc(C(=O)Nc2ccc3c(c2)C(=O)N(C)[C@H]2CC[C@H](CC(=O)NCC4CC4)O[C@H]2CO3)cc1 | 0.823 ± 0.15 |  |
| COc1ccc2c3c([C@H](CO)N(Cc4nccs4)C[C@]33CCN(CC3)C(=O)CN(C)C)n(C)c2c1 | 0.955 ± 0.12 |  |
| COC(=O)C[C@@H]1CC[C@H]2[C@@H](COc3ccc(NS(=O)(=O)c4ccc(C)cc4)cc3C(=O)N2C)O1 | 1.07 ± 0.083 |  |
| OC[C@@H]1[C@H](c2ccc(-c3ccc(F)cc3)cc2)[C@H](CNC2CCCC2)N1CCC(F)(F)F | 0.837 ± 0.1 |  |
| C[C@H](CO)N1C[C@H](C)[C@@H](CN(C)C(=O)Nc2ccc(-c3ccccc3)cc2)OCc2ccccc2-c2ccccc2C1=O | 1.019 ± 0.0076 |  |
| C/C=C/c1ccc([C@H]2[C@H](CO)N(S(C)(=O)=O)[C@H]2CNCC2CCC2)cc1 | 0.688 ± 0.08 |  |
| Cc1ccc(S(=O)(=O)N(C)C[C@@H]2Oc3c(NS(C)(=O)=O)cccc3C(=O)N([C@H](C)CO)C[C@@H]2C)cc1 | 0.939 ± 0.13 |  |
| COc1cccc(S(=O)(=O)N(C)C[C@@H]2Oc3cc(Br)ccc3S(=O)(=O)N([C@@H](C)CO)C[C@@H]2C)c1 | 1.07 ± 0.041 |  |
| O=C(C[C@@H]1CC[C@H]2NC[C@H](O)COC[C@@H]2O1)Nc1nccs1 | 1.04 ± 0.068 |  |
| COc1ccccc1-c1ccc2n(c1=O)C[C@@H]1[C@@H](CO)[C@H](C(=O)N3CCOCC3)[C@H]2N1CC1CC1 | 1.04 ± 0.016 |  |

| SMILES | viability index [1] | viability index [2] |
| --- | --- | --- |
| CC(C)(C)[S@@](=O)N1Cc2cc(C(=O)NC3CCC3)nc(-c3cccc(-c4ccccc4F)c3)c2[C@H]1CCO | 1.02 ± 0.012 |  |
| Cc1ccc(S(=O)(=O)N(C)C[C@H]2Oc3cc(C#CC4CCCC4)ccc3S(=O)(=O)N([C@@H](C)CO)C[C@@H]2C)cc1 | 0.705 ± 0.12 |  |
| Cc1noc(C)c1S(=O)(=O)Nc1ccc2c(c1)C(=O)N([C@@H](C)CO)C[C@H](C)[C@H](CN(C)Cc1ccc(C(=O)O)cc1)OCCCC[C@H](C)O2 | 1.14 ± 0.051 |  |
| O=C(Nc1ccccc1F)N1CCCCN2[C@H](CO)[C@H](c3ccc(/C=C/c4ccccc4)cc3)[C@H]2C1 | 0.492 ± 0.14 |  |
| C[C@H](CO)N1C[C@H](C)[C@@H](CN(C)Cc2ccc3cccnc3c2)OCc2cnnn2CCCC1=O | 1.07 ± 0.014 |  |
| CCCN(C)C[C@H]1OCc2ccccc2-c2ccccc2C(=O)N([C@@H](C)CO)C[C@H]1C | 0.89 ± 0.011 |  |
| CN1C(=O)c2cc(NC(=O)c3ccc(F)c(F)c3)ccc2OC[C@H]2O[C@@H](CC(=O)N3CCCCC3)CC[C@H]21 | 1.1 ± 0.0047 |  |
| CN1C(=O)c2cc(NC(=O)Nc3ccc(Cl)cc3)ccc2OC[C@@H]2O[C@H](CC(=O)NCCN3CCCCC3)CC[C@H]21 | 0.955 ± 0.11 |  |
| O=C(C1CCOCC1)N1CC(=O)N2[C@H](C1)[C@@H](c1ccc(C#CCc3ccccc3)cc1)[C@@H]2CO | 1.06 ± 0.041 |  |
| CC(C)C#Cc1ccc([C@H]2[C@@H](CO)N3C(=O)CN(C(=O)c4ccc5c(c4)OCO5)C[C@@H]23)cc1 | 1.03 ± 0.021 |  |
| COc1ccccc1-c1cccc(-c2nc(C(=O)N3CCN(C)CC3)cc3c2[C@H](CCO)N([S@@](=O)C(C)(C)C)C3)c1 | 1.03 ± 0.032 |  |
| C[C@@H]1CN([C@H](C)CO)C(=O)c2cccc(NC(=O)Nc3ccc(F)cc3)c2O[C@H]1CN(C)S(=O)(=O)c1ccc(Cl)cc1 | 0.92 ± 0.22 |  |
| CCCC#Cc1cnc2c(c1)C(=O)N([C@H](C)CO)C[C@@H](C)[C@H](CN(C)C(=O)Nc1cc(F)ccc1F)O2 | 0.822 ± 0.058 |  |
| COCC(=O)Nc1ccc2c(c1)[C@@H]1C[C@@H](CC(=O)NCc3ccc4c(c3)OCO4)O[C@@H](CO)[C@@H]1O2 | 1.01 ± 0.047 |  |
| CC(C)NC(=O)Nc1cccc2c1O[C@@H](CN(C)C(=O)Nc1ccccc1)[C@H](C)CN([C@H](C)CO)C2=O | 1.05 ± 0.17 |  |
| O=C(c1ccccc1)N1CC(=O)N2[C@H](C1)[C@@H](c1ccc(-c3ccccc3)cc1)[C@@H]2CO | 0.829 ± 0.051 |  |
| N#Cc1ccc(-c2ccc([C@@H]3[C@@H]4CN(S(=O)(=O)Cc5ccccc5)C[C@H]3N4)cc2)cc1 | 0.976 ± 0.037 |  |
| COCC(=O)N1CC[C@@]2(CC1)CN([C@@H](CO)c1[nH]c3cc(OC)ccc3c21)S(C)(=O)=O | 1.09 ± 0.06 |  |
| COc1ccc2c3c([nH]c2c1)[C@@H](CO)N(Cc1nccs1)C[C@]31CCN(Cc2cccnc2)CC1 | 0.98 ± 0.062 |  |
| O=C(NC[C@@H]1[C@H](c2ccccc2)[C@@H](CO)N1C(=O)C1CCC1)NC1CCCC1 | 0.976 ± 0.12 |  |
| C[C@@H]1CCCCO[C@@H](CN(C)S(=O)(=O)c2cn(C)cn2)[C@H](C)CN([C@@H](C)CO)C(=O)c2cc(NC(=O)Nc3cccc4ccccc34)ccc2O1 | 1.02 ± 0.062 |  |
| COc1ccc(S(=O)(=O)N(C)C[C@@H]2OCc3ccccc3-c3c(n(C)c4ccccc34)C(=O)N([C@@H](C)CO)C[C@@H]2C)cc1 |  | 0.936 ± 0.044 |

Reference: the supplement of paper PMC4723716
